Data reported in PubChem BioAssay (Tox21).
Values joined by “and” are separate entries in the source; they are usually repeats but may differ in a detail not shown here. Identical values can stand only once. Records with an inconclusive call do not appear. Some structures have more than one record in an assay (separate samples or runs), and their calls can disagree. Active and inactive are the calls of the source. Unless noted, the call rests on the fitted dose curve.

Experiments:
[1] = Nuclear factor erythroid 2-related factor 2/antioxidant responsive element (Nrf2/ARE) small molecule agonists: qHTS cell viability counter screen in human keratinocytes (AID 1919968; active means well fitted curve in the direction sought with a large enough effect in the repeat runs; an effect the other way counts as inactive or inconclusive; further: nearly all actives have a fitted effect of over 55% in size; further: potency means the concentration at half of the fitted maximal effect)
Method in brief: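 In human HaCaT keratinocytes stably expressing an ARE-driven luciferase, compound exposure lasted 23 h at 37 C under 5% CO2. Viable cells are quantified with a protease-based fluorogenic reagent (CellTiter-Fluor) read 1 h after addition.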

[2] = Nuclear factor erythroid 2-related factor 2/antioxidant responsive element (Nrf2/ARE) small molecule agonists: luciferase reporter gene qHTS assay in human keratinocytes (AID 1919969); further: nearly all actives have a fitted effect of over 35% in size; further: potency means the concentration at half of the fitted maximal effect
[3] = molecular target: Gonadotropin-releasing hormone receptor (Homo sapiens) (UniProt P30968); assay: Human gonadotropin-releasing hormone receptor (GnRHR) small molecule agonists, calcium flux assay in GnRHR-HEK293 cells (AID 1920063); further: nearly all actives have a fitted effect of over 35% in size
Method in brief: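 Intracellular calcium rise is the read-out: engineered human GnRHR HEK293 cells, dye-loaded, are exposed to DMSO-dissolved compounds and fluorescence at Ex/Em 480/540 is tracked for 3 min.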

[4] = molecular target: KiSS-1 receptor (Homo sapiens) (UniProt Q969F8); assay: Human kisspeptin (KISS1R) small molecule agonists, calcium flux assay in KISS1R-HEK293 cells (AID 1920064; active means well fitted curve in the direction sought with a large enough effect in the repeat runs; an effect the other way counts as inactive or inconclusive)
Method in brief: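 Concentration-response testing used 15 concentrations in triplicate on human KISS1R-expressing HEK293 cells. Calcium-dependent fluorescence (Ex/Em 480/540) was followed kinetically for 3 min after compound transfer.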

[5] = G protein-coupled receptor (GPCR) small molecule agonists, calcium flux assay: HEK293 wild type cell line counter screen (AID 1920065)
Method in brief: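 Fluorescence intensity signals activation. After overnight (18 h) culture and a 1 h calcium dye load at 37 C, compounds are added by pin tool and the plate read at 480/540 nm for 3 min in 1 s steps.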

[6] = p53 small molecule agonists, cell-based qHTS assay with human liver microsomes (AID 1963577);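 further: p53 response element beta-lactamase reporter cells with liver microsomes plus NADPH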
Method in brief: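 In this qHTS, p53 response-element beta-lactamase cells receive test compound together with a microsome/NADPH activating system (0.5 mg/mL final each) and are incubated 16 h at 37 C before LiveBLAzer fluorescence detection.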

[7] = p53 small molecule agonists, cell-based qHTS assay with rat liver microsomes (AID 1963578)
Method in brief: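 Agonist mode in p53RE-bla reporter cells, with compounds co-incubated 16 h at 37 C alongside 0.5 mg/mL rat liver microsomes and 0.5 mg/mL NADPH (final), followed by a 2 h LiveBLAzer detection step.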

[8] = p53 small molecule agonists, cell-based qHTS assay with human liver microsomes: qHTS cell viability counter screen (AID 1963579); further: nearly all actives have a fitted effect of over 45% in size
Method in brief: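 Metabolically activated exposure: compounds, human liver microsomes and NADPH (0.5 mg/mL final apiece) were added to p53RE-bla cells seeded 5 h earlier, left 16 h at 37 C, and then assessed for viability by CellTiter-Glo luminescence.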

[9] = p53 small molecule agonists, cell-based qHTS assay with rat liver microsomes: qHTS cell viability counter screen (AID 1963580); further: nearly all actives have a fitted effect of over 45% in size
Method in brief: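 Counter screen for cytotoxicity under metabolic activation: rat liver microsomes and NADPH, 0.5 mg/mL final each, added with compounds to p53RE-bla HCT-116 cells; 16 h at 37 C, then ATP luminescence read.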

[10] = p53 small molecule agonists, cell-based qHTS assay: qHTS cell viability counter screen (AID 1963581); further: nearly all actives have a fitted effect of over 45% in size
Method in brief: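 Luminescence from CellTiter-Glo, reflecting ATP content, serves as the cytotoxicity measure; it is taken after the 2 h reporter substrate step in HCT-116 p53RE-bla cells dosed for 16 h at 37 C.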

[11] = p53 small molecule agonists, cell-based qHTS assay (AID 1963582; active means well fitted activation curve with a large enough effect in the signal ratio in the repeat runs, not every such curve was filed as active; the % refers to the signal ratio)
Method in brief: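 After plating, p53RE-bla cells sat 5 h in the incubator; compounds or DMSO vehicle were pinned in; a 16 h incubation at 37 C followed; FRET substrate was added and, 2 h later at RT, fluorescence was measured.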

[12] = molecular target: 5-hydroxytryptamine receptor 2A (Homo sapiens) (UniProt P28223); assay: 5-hydroxytryptamine receptor 2A (HTR2A) small molecule antagonists, cell-based qHTS assay (AID 1963586); further: nearly all actives have a fitted effect of over 45% in size; further: potency means the concentration at half of the fitted maximal effect
Method in brief: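 CHO cells stably expressing human HTR2A were plated for 18 h at 37 C, then loaded with calcium dye for 1 h. Compounds were preincubated 5 min at room temperature before DOI (4 nM solution) was added. Kinetic fluorescence was read for 3 min.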

[13] = molecular target: 5-hydroxytryptamine receptor 2A (Homo sapiens) (UniProt P28223); assay: 5-hydroxytryptamine receptor 2A (HTR2A) small molecule agonists, cell-based qHTS assay (AID 1963587); further: nearly all actives have a fitted effect of over 30% in size
Method in brief: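 HTR2A-CHO cells, plated 18 h at 37 C/5% CO2, dye-loaded 1 h at 37 C; compounds in DMSO added by pin tool (agonist mode). Intracellular calcium flux read as kinetic fluorescence on FDSS over 2 min at 1 s intervals.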

[14] = molecular target: Muscarinic acetylcholine receptor M1 (Homo sapiens) (UniProt P11229); assay: Cholinergic receptor muscarinic 1 (CHRM1) small molecule antagonists, cell-based qHTS assay (AID 1963588); further: nearly all actives have a fitted effect of over 40% in size; further: potency means the concentration at half of the fitted maximal effect
Method in brief: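 Compounds were tested at 15 concentrations in three independent runs. Dye-loaded CHRM1-CHO cells were exposed 5 min at room temperature before stimulation by acetylcholine added at 50nM. Intracellular calcium was read kinetically on FDSS for 3 min.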

[15] = molecular target: Muscarinic acetylcholine receptor M1 (Homo sapiens) (UniProt P11229); assay: Cholinergic receptor muscarinic 1 (CHRM1) small molecule agonists, cell-based qHTS assay (AID 1963589); further: nearly all actives have a fitted effect of over 35% in size
Method in brief: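 Fluorescent calcium dye reports M1 activation in stably transfected CHO cells. Compounds, 15 concentrations, added after 1 h dye loading at 37 C; kinetic reading at 1 sec intervals.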

[16] = cAMP Responsive Elements (CRE) small molecule agonists, cell-based qHTS assay (AID 1963590)
Method in brief: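 Compound exposure lasted 3 h at 37 C/5% CO2 in CRE-bla HEK 293T cells grown in assay medium with 10% dialyzed FBS and 25 mM HEPES. Reporter signal came from LiveBLAzer B/G FRET substrate, 2 h, room temperature.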

[17] = molecular target: Beta-2 adrenergic receptor (Homo sapiens) (UniProt P07550); assay: Adrenergic beta2 receptor (ADRB2) small molecule antagonists, cell-based qHTS assay (AID 1963592); further: series mostly up to about 92 µM; nearly all actives have a fitted effect of over 50% in size
Method in brief: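 Assay format: CHO-ADRB2 cells, 18-20hr seeding at 37C/5% CO2, then compound plus 1nM isoproterenol agonist mix for 0.5hr RT. Homogeneous time-resolved fluorescence cAMP detection after 1hr, expressed as 665/615 nm ratio.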

[18] = molecular target: D(2) dopamine receptor (Homo sapiens) (UniProt P14416); assay: Dopamine D2 receptor (DRD2) small molecule agonists, cell-based qHTS assay (AID 1963594); further: nearly all actives have a fitted effect of over 35% in size
Method in brief: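 HEK293 cells stably expressing DRD2 were cultured 24 h at 37 C, then given Ro20-1724 (0.1 mM final) and compounds for 10 min at room temperature. NKH477 (200nM) was then added for 30 min. cAMP was read by HTRF.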

[19] = molecular target: D(2) dopamine receptor (Homo sapiens) (UniProt P14416); assay: Dopamine D2 receptor (DRD2) small molecule antagonists, cell-based qHTS assay (AID 1963595; active means well fitted inhibition curve with a large enough effect in the signal ratio in the repeat runs, with a control signal flat; the % refers to the signal ratio)
Method in brief: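 Antagonism was scored as restored cAMP in HEK293-DRD2 cells. These cells were stimulated with 200 nM NKH477 and 12 nM quinpirole for 30 min at room temperature, in the presence of 0.1 mM Ro20-1724.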

[20] = cAMP Responsive Elements (CRE) small molecule antagonists, cell-based qHTS assay (AID 1963591; active means well fitted inhibition curve with a large enough effect in the signal ratio in the repeat runs, not every such curve was filed as active; the % refers to the signal ratio)
Method in brief: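 Stimulation used NKH477 at a final 0.25 uM for 3 h in compound-treated CRE-bla HEK293T cells, seeded 18 h beforehand. Reporter activity was measured with LiveBLAzer B/G FRET substrate after 2 h at room temperature.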

Measured: Potency

Sequence of D(2) dopamine receptor (Homo sapiens) (P14416 whole entry, looked up): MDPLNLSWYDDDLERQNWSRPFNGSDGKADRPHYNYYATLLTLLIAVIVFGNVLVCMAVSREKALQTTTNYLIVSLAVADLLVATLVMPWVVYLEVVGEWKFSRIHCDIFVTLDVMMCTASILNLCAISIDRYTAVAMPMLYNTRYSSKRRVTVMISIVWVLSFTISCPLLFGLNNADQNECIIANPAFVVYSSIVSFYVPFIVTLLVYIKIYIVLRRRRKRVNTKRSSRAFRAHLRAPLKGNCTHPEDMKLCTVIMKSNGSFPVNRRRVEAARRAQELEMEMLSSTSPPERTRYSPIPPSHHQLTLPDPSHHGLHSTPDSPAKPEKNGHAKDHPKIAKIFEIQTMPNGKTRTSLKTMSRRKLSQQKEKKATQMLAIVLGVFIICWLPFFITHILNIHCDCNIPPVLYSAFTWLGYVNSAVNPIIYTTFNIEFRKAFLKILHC
Sequence of Muscarinic acetylcholine receptor M1 (Homo sapiens) (P11229 whole entry, looked up): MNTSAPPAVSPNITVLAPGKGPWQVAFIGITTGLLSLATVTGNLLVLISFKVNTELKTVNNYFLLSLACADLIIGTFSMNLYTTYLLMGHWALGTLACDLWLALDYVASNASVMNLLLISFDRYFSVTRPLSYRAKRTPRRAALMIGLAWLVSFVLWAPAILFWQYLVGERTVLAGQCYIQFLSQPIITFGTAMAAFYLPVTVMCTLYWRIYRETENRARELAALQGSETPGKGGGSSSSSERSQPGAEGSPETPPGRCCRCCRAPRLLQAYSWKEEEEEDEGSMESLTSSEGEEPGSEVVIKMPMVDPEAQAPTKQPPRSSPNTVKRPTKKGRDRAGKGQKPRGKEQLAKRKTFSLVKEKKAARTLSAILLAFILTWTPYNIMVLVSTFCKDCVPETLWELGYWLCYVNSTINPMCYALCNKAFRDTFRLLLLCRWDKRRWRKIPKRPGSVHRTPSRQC
Sequence of Gonadotropin-releasing hormone receptor (Homo sapiens) (P30968 whole entry, looked up): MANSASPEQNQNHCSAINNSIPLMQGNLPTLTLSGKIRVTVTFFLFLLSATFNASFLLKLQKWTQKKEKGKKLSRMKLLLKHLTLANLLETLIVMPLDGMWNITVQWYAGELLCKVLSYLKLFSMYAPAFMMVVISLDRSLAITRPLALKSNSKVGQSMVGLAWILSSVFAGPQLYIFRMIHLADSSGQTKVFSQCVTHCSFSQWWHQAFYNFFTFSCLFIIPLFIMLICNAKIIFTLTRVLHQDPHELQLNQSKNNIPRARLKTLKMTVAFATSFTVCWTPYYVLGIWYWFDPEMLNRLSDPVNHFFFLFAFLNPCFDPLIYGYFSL
Sequence of Beta-2 adrenergic receptor (Homo sapiens) (P07550 whole entry, looked up): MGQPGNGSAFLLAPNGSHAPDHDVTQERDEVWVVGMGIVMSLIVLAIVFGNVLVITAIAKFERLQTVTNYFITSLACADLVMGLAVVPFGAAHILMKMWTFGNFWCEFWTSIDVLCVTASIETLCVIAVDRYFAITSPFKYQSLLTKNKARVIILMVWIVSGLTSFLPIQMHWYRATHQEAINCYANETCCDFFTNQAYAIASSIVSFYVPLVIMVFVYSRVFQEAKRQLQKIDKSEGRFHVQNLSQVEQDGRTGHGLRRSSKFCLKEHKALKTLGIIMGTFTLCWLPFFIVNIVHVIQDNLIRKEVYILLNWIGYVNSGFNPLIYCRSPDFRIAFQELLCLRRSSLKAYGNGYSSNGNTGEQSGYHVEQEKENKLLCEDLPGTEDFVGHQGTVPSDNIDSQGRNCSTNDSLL
Sequence of KiSS-1 receptor (Homo sapiens) (Q969F8 whole entry, looked up): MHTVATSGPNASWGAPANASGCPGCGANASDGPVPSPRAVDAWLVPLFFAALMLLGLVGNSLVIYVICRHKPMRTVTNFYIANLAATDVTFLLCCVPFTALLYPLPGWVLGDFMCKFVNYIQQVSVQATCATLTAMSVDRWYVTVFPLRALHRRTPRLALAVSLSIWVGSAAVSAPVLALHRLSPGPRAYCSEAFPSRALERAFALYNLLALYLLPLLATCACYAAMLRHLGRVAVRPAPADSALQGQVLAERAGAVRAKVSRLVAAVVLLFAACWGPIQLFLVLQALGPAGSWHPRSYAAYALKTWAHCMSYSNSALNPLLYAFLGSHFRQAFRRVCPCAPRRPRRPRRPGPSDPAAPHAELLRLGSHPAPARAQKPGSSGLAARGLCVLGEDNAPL
Sequence of 5-hydroxytryptamine receptor 2A (Homo sapiens) (P28223 whole entry, looked up): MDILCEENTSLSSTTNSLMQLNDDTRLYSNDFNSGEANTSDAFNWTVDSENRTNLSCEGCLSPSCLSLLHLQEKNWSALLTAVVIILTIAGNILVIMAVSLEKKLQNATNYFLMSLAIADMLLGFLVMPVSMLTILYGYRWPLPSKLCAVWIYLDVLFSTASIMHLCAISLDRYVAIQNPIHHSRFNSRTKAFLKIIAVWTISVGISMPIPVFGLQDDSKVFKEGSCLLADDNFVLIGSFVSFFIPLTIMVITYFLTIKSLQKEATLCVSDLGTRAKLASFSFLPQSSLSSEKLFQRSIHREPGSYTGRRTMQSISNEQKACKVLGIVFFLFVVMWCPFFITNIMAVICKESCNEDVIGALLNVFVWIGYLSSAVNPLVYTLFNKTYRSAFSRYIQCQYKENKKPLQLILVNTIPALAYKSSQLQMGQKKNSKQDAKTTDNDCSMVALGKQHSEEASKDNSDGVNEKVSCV

C=CC(=O)OCC(C)C
not listed: [20]
inactive: all other assays above

Cc1ccc2ccccc2c1
not listed: [20]
inactive: all other assays above

CC1(C)[C@H](C(=O)O[C@H](C#N)c2cccc(Oc3ccccc3)c2)[C@@H]1/C=C(\Cl)C(F)(F)F
not listed: [16]
inactive: all other assays above

CCC(=O)C(CC(C)N(C)C)(c1ccccc1)c1ccccc1 (configuration not stated)
inactive and 10.1 µM (active): [14]
not listed: [16] | [20]
inactive: all other assays above

Clc1nc(Cl)nc(Cl)n1
not listed: [16]
inactive: all other assays above

Cc1cc(N=Nc2ccccc2C)ccc1N
54.5 µM (active) and inactive: [1]
not listed: [16] | [20]
inactive: all other assays above

CN(CCO)CCO
not listed: [15]
inactive: all other assays above

c1ccc(C2CO2)cc1 (configuration not stated)
4.8 nM (active) and inactive: [12]
not listed: [20]
inactive: all other assays above

O=C1CCCO1
14.6 µM (active) and inactive: [14]
not listed: [16]
inactive: all other assays above

CCCCCCCCCCBr
not listed: [20]
inactive: all other assays above

Nc1ccc(-c2ccccc2)cc1
active: [2] 13.7 µM
not listed: [16]
inactive: all other assays above

c1ccc(OP(Oc2ccccc2)Oc2ccccc2)cc1
not listed: [20]
inactive: all other assays above

Brc1ccc(Br)cc1
not listed: [13]
inactive: all other assays above

COC(=O)c1cncn1C(C)c1ccccc1 (configuration not stated)
not listed: [14]
inactive: all other assays above

NCC(O)c1ccc(O)cc1 (configuration not stated)
not listed: [13]
inactive: all other assays above

Oc1ccccc1Cl
not listed: [14] | [20]
inactive: all other assays above

FC(Cl)(Cl)Cl
not listed: [13]
inactive: all other assays above

Oc1ccc(Cl)c(Cl)c1
not listed: [14]
inactive: all other assays above

Clc1ccc(C(Cl)(Cl)Cl)cn1
not listed: [13]
inactive: all other assays above

CC[N+]1(CC)CCC(OC(=O)C(O)(c2ccccc2)c2ccccc2)C1 (configuration not stated)
active: [14] 2.3 nM
not listed: [13]
inactive: all other assays above

Cc1ccc([N+](=O)[O-])cc1
not listed: [13]
inactive: all other assays above

CC(=O)[C@H]1CC[C@H]2[C@@H]3CC[C@H]4C[C@](C)(O)CC[C@]4(C)[C@H]3CC[C@]12C
not listed: [14]
inactive: all other assays above

CC(=O)C(Cl)Cl
not listed: [13]
inactive: all other assays above

Nc1cc(Cl)cc(Cl)c1
not listed: [13]
inactive: all other assays above

C#CCO
not listed: [13]
inactive: all other assays above

C(CCOCC1CO1)COCC1CO1 (configuration not stated)
active: [2] 30.2 µM
not listed: [14]
inactive: all other assays above

Cc1ccc(N)c(N)c1
active: [2] 4.87 µM and 68.6 µM
not listed: [13]
inactive: all other assays above

O=Cc1ccco1
not listed: [14] | [17]
inactive: all other assays above

CCOP(OCC)OCC
not listed: [15]
inactive: all other assays above
